Shown are actives, neighbours in structure and some others; about 6.2% of the full set was active somewhere.
KinaseGlo FLuc – Counterscreen for Luciferase (Kinase-Glo TM) Inhibition; Potency, µM (highest dose often 38.3 µM), hits mostly inhibitors; Luciferin 4-monooxygenase (Photuris pensylvanica), Q27757; Kinase-Glo luciferase, ATP luminescence, 8 min; 200,000 tested, 0.28% active; AID 1379, 2008; note: nearly all actives have a fitted effect of over 60% in size
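Inhibition of Kinase-Glo luciferase light generation was assessed at 10 uM ATP in pH 7.2 imidazole buffer, with luminescence measured after eight minutes at ambient temperature.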
RORgamma inh – qHTS for inhibitors of ROR gamma transcriptional activity | Nuclear receptor ROR-gamma (Mus musculus), P51450 | 310,000 tested, 5.4% active | Drosophila S2 Gal4-RORgamma UAS-luciferase reporter, 20 h | Potency, µM (series often up to 53.6 µM), hits mostly inhibitors; note: nearly all actives have a fitted effect of over 60% in size
Target sequence (P51450 whole entry, looked up, the tested form may be a part): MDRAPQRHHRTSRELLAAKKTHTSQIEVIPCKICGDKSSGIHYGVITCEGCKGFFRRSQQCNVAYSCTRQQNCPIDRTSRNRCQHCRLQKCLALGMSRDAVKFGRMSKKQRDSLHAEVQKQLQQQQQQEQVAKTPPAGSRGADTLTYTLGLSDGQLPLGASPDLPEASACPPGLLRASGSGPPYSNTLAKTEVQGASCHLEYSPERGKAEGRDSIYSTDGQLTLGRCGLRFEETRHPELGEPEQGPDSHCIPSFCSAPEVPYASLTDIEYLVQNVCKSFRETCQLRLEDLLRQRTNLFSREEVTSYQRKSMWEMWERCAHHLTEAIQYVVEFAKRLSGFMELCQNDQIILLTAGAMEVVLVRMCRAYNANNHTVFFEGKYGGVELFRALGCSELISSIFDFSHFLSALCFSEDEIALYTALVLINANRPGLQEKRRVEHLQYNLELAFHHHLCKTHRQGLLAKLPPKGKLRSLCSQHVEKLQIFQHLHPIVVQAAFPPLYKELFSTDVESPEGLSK
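Compounds are pin-transferred onto Drosophila Schneider cells expressing a copper-inducible Gal4–ROR gamma transactivation domain fusion. After 1 hr, copper sulfate is added to 700 uM final; luciferase is read 20 hr later.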
VP16 counter – VP16 counterscreen qHTS for inhibitors of ROR gamma transcriptional activity | AID 2546, 2010 | Drosophila S2 Gal4-VP16 UAS-luciferase, luminescence, 20 h | 310,000 tested, 3.5% active | Potency, µM (top dose mostly 53.6 µM), most hits filed as inhibitors;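 note: Gal4-VP16 expression switched on by copper sulfate through the metallothionein promoter; nearly all actives have a fitted effect of over 50% in size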
Of the large screens only hits and unclear results are named; the others gave an inactive call. Calls come from the whole dose curve; as a rule, active = well fitted curve in the direction sought with a large enough effect; inconclusive = small, poorly fitted or top-dose-only effect, or another doubt; inactive = no such curve, though single readings can be large; an effect the other way counts as inactive or inconclusive.

O=C(/C=C\Nc1ccc2c(c1)OCO2)c1cccs1	KinaseGlo FLuc 13µM, RORgamma inh inconclusive, VP16 counter inconclusive
O=C1Nc2ccccc2/C1=C\C(=O)c1ccccc1	RORgamma inh 13µM, VP16 counter inconclusive (no result: KinaseGlo FLuc)
Cc1cccc(NC(=S)/N=C(\N)Nc2nc(C)c3cc(C)ccc3n2)c1	RORgamma inh 7.1µM, VP16 counter 4.5µM (no result: KinaseGlo FLuc)
CSCc1nnc(NC(=O)c2ccc(S(=O)(=O)N(C)C)cc2)o1	RORgamma inh 2µM, VP16 counter 5µM
O=C(COc1ccc(Cl)cc1Cl)N/N=C/c1ccc[nH]1	RORgamma inh 2.8µM, VP16 counter 4.5µM (no result: KinaseGlo FLuc)
CCCCC(C(=O)O)C(C)CC(=O)Nc1nccs1 (stereo not drawn)	none (no result: KinaseGlo FLuc)
CCn1c(CNS(=O)(=O)c2ccc(Br)cc2)n[nH]c1=S	none (no result: KinaseGlo FLuc)
O=c1oc2ccccc2c(O)c1C=NCc1ccccn1	RORgamma inh 0.56µM, VP16 counter 1µM
Cc1ccc(S(=O)(=O)N(C)/N=C/c2ccc(N(C)C)cc2)cc1	none (no result: KinaseGlo FLuc)
Cc1cc(C)n(NC(=S)NC2CCCCC2)c(=O)c1C#N	none (no result: KinaseGlo FLuc)
CCn1ncc([N+](=O)[O-])c1C(=O)N1CCCC1	none
CN(C)CCNc1nc2c(c(=O)[nH]c(=O)n2C)n1CCOc1ccccc1	none (no result: KinaseGlo FLuc)
Cc1cccc(NC(=O)CSCC(=O)Nc2cc(S(=O)(=O)N3CCOCC3)ccc2N2CCCC2)c1	none (no result: KinaseGlo FLuc)
CCNc1nc(=S)nc(NC(C)C)[nH]1	RORgamma inh 10µM, VP16 counter 13µM
CCC[C@@H]1C[C@@H](C(=O)N[C@@H]([C@H]2O[C@H](SC)[C@H](O)[C@@H](O)[C@H]2O)[C@@H](C)O)N(C)C1	none
O=C(NCC1CCCCC1)c1cccc(S(=O)(=O)NCc2cccnc2)c1	none
C/C(=N\Nc1nc(N2CCCCC2)nc(N2CCOCC2)n1)c1ccccc1O	none
COCc1n[nH]c(=S)n1-c1cccc2ccccc12	RORgamma inh inconclusive
COCCCNC(=S)N/N=C/c1ccc2ccccc2c1	RORgamma inh 4.5µM, VP16 counter 18µM (no result: KinaseGlo FLuc)
CCN1C(=O)c2cccc3c(S(=O)(=O)N(C(=O)c4cccnc4)c4ccc(OC)cc4)ccc1c23	VP16 counter inconclusive
Cc1ccccc1NC(=S)N(CCN1CCCCC1)Cc1ccco1	none
COc1ccccc1/C=C/C=N/n1c(-c2ccccc2)n[nH]c1=S	RORgamma inh 0.4µM, VP16 counter inconclusive (no result: KinaseGlo FLuc)
CCOC(=O)CNC(=O)c1ccc(Cl)s1	none
O=C(N/N=C/c1ccc(OC(=O)c2ccccc2)c([N+](=O)[O-])c1)c1ccc(O)cc1	RORgamma inh 8.9µM, VP16 counter inconclusive
Cc1ccc(C(=O)NCC(=O)O)o1	none
S=C(Nc1ccccc1Cl)N1CCCCCC1	none
N#C/C(=C(/O)COC(=O)COc1cccc(Br)c1)c1nc2ccccc2[nH]1	VP16 counter 13µM (no result: KinaseGlo FLuc)
CC(=O)c1ccc(N2CCN(S(=O)(=O)c3ccc4c(c3)CC(C)N4C(=O)C3CC3)CC2)cc1 (stereo not drawn)	VP16 counter 11µM (no result: KinaseGlo FLuc)
O=C(NCc1ccccc1)C(c1ccc(F)cc1)N(C(=O)c1csnn1)C1CCCC1 (stereo not drawn)	none (no result: KinaseGlo FLuc)
Oc1c(Br)cc(Br)c(/C=N/n2c(-c3ccccc3)n[nH]c2=S)c1Br	RORgamma inh inconclusive (no result: KinaseGlo FLuc)
COc1ccc(CCn2c(-c3ccc(C(C)(C)C)cc3)n[nH]c2=S)cc1OC	RORgamma inh 3.2µM
CCCCCC(C)NC(=S)NC(=O)c1cc(S(=O)(=O)N2CCOCC2)ccc1C (stereo not drawn)	RORgamma inh 10µM, VP16 counter 11µM
CC(=O)NCc1nc2ccccc2n1Cc1ccccc1C	none
C/C(=N\Nc1nc(C)cc(C)n1)c1ccc(C)o1	RORgamma inh 7.08µM, VP16 counter 10µM (no result: KinaseGlo FLuc)
CCCCC(CC(O)COCCC)c1n[nH]c(=S)n1-c1ccccc1 (stereo not drawn)	RORgamma inh 11µM, VP16 counter inconclusive
CC(C)n1nccc1N(Cc1ccc(C#N)cc1)S(=O)(=O)c1ccccc1	none (no result: KinaseGlo FLuc)
O=C(c1csnn1)N1CCC2(CCN(Cc3cc(C(F)(F)F)cc(C(F)(F)F)c3)CC2)CC1	none
CC(Cc1cccs1)NC(=S)Nc1ccc(F)cc1 (stereo not drawn)	RORgamma inh 3.2µM, VP16 counter 16µM
COc1cc(/C=N/NC(=S)NCCN2CCOCC2)cc(OC)c1OC	RORgamma inh inconclusive, VP16 counter inconclusive
CN(c1ccc(C(=O)NC2CC2)cc1)S(=O)(=O)c1ccccc1	none
O=C(COC(=O)c1cncc(Br)c1)NC1CCCCC1	none
Cc1ccc(N(CC(=O)N/N=C/c2cc(C)n(-c3ccccc3C)c2C)S(C)(=O)=O)cc1	RORgamma inh inconclusive, VP16 counter inconclusive
Cn1ncc(Br)c1NC(=O)Nc1ccc(OC(F)(F)F)cc1	none (no result: KinaseGlo FLuc)
COc1ccccc1-c1cc(C(=O)N/N=C\c2cn(C)nc2C)c2ccccc2n1	RORgamma inh inconclusive
Cc1cccc(NC(=O)C2COc3ccccc3O2)n1 (stereo not drawn)	none (no result: KinaseGlo FLuc)
COC(=O)c1sccc1-c1ccc(/C=N/OC(=O)c2cccs2)o1	none (no result: KinaseGlo FLuc)
CN1CCN(c2ncnc3ccc(-c4cccc(C#N)c4)cc23)CC1	RORgamma inh inconclusive (no result: KinaseGlo FLuc)
Cc1cc2c(nc1C)CCCN2C[C@H](C)O/N=C1/[C@H]2O[C@@H]2[C@@H](O)[C@H]2[C@H]1CCn1c(=O)n(-c3ccccc3)c(=O)n12	none (no result: KinaseGlo FLuc)
CC(C)c1ccc(/C=C2\SC(=O)N(CC(=O)NC3CCS(=O)(=O)C3)C2=O)cc1 (stereo not drawn)	RORgamma inh inconclusive, VP16 counter 7.1µM (no result: KinaseGlo FLuc)
S=C(Nc1ccc(Cl)cc1)c1nc2ccccc2[nH]1	RORgamma inh 11µM, VP16 counter 20µM
COc1ccc(C(=O)NC(=S)Nc2ccc(NC(=O)c3ccco3)cc2)cc1[N+](=O)[O-]	RORgamma inh inconclusive, VP16 counter inconclusive
COc1ccc(C2CC(O)(c3ccccc3)Oc3cc(C)c(Cl)c(C)c32)cc1 (stereo not drawn)	none (no result: KinaseGlo FLuc)
Cc1ccc(C)c(NC(=O)c2cc([N+](=O)[O-])cc([N+](=O)[O-])c2)c1	none (no result: KinaseGlo FLuc)
Cc1cccc(C(=O)NNC(=O)c2c(-c3ccccc3Cl)noc2C)c1O	RORgamma inh 10µM (no result: KinaseGlo FLuc)
COc1ccccc1-c1nnc(SC/C(O)=C(\C#N)c2nc3ccccc3[nH]2)n1C1CCCCC1	RORgamma inh 7.1µM, VP16 counter 11µM
NCCCCNS(=O)(=O)c1ccc2c(Cl)cccc2c1	none
CCOc1ccc(C(CC(=O)O)n2cnnn2)cc1 (stereo not drawn)	none
O=C1C(=O)c2ccccc2C(O)=C1c1ccccc1F	VP16 counter 1.3µM (no result: KinaseGlo FLuc)
CCC(=O)NC(=S)Nc1cccc(NC(=O)CC)c1	none
Cc1ccc(Cn2c(=N)n(CC(O)COc3ccccc3)c3ccccc32)cc1 (stereo not drawn)	RORgamma inh 5µM, VP16 counter 7.1µM
CC(CCc1ccccc1)OS(N)(=O)=O (stereo not drawn)	none (no result: KinaseGlo FLuc)
Cc1c(C(=O)NC(=S)Nc2ccc3c4c(cccc24)CC3)cccc1[N+](=O)[O-]	RORgamma inh 2.2µM, VP16 counter 5µM
CC1(C)CCCC(C)(C)N1CC(O)COCCOc1ccc(Br)cc1 (stereo not drawn)	RORgamma inh inconclusive
